From the supplement of paper PMC6555819

Key:
Test in all cases: PBM binding z-score (relative to random genomic background probes); higher = stronger binding; sequences stand for … in GC…GCGATTGACAGCGTAGAATGAAGG
[1] = system: RARb homodimer (NR concentration 270 nM)
How it was run: (§1)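 Random background probes are the reference for binding z-scores. These scores derive from regression-normalized fluorescence on custom Agilent 4×180K protein-binding microarrays incubated 1 h with ligand-free nuclear receptor dimers. Binding was detected with antibodies against each partner (one per run).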

[2] = system: RARg:RXRa (NR concentration 270 nM, RXRa partner concentration 90 nM)
How it was run: as §1

[3] = system: RARg homodimer (NR concentration 270 nM)
How it was run: as §1

[4] = system: RXRa DBDmut IVT, anti-RXR (DBD mutation: RXRa K156A/R161A, NR concentration 90 nM)
How it was run: as §1

[5] = system: RXRa homodimer (NR concentration 180 nM)
How it was run: as §1

[6] = system: THRa:RXRa (NR concentration 90 nM, RXRa partner concentration 90 nM)
How it was run: as §1

[7] = system: THRa homodimer (NR concentration 90 nM)
How it was run: as §1

[8] = system: VDR homodimer (NR concentration 270 nM)
How it was run: as §1

| Sequence | PBM binding z-score [1] | PBM binding z-score [2] | PBM binding z-score [3] | PBM binding z-score [4] | PBM binding z-score [5] | PBM binding z-score [6] | PBM binding z-score [7] | PBM binding z-score [8] |
| --- | --- | --- | --- | --- | --- | --- | --- | --- |
| TCTTGTAGATTAGCAGGTTAAGAAAGCTGGCCAA | 0.292 | -0.0657 | -0.174 | 0.682 | 0.386 | 0.458 | -0.511 | -0.173 |
| CCTAGCAGGCCAGGGTCACTAAAGCATTTCGCTT | 2.69 | 2.79 | 2.41 | 0.297 | 2.89 | 2.67 | 0.878 | 0.922 |
| GCGTCTGGGGCAAAGCAGGTTACCATAAGGTTGG | 1.13 | 0.435 | 0.815 | -0.387 | 0.339 | 3.04 | 0.0693 | -0.358 |
| CCTTACGGGTCACTCCAGGTTTTAGCATCGGAGT | 2.77 | 4.49 | 4.02 | 1.79 | 4.23 | 4.31 | 0.0902 | 1.74 |
| CAAACTAGGTCACGAAGGGTCAAAGTCGAATGAC | 5.36 | 7.01 | 7.66 | 2.33 | 7.15 | 4.95 | 2 | 3.79 |
| ACAGCCAGGTGATGAAGGTAACTCAGGCTATCAT | -0.0957 | -0.0664 | 0.0616 | -0.658 | 0.21 | 1.1 | 0.166 | -0.584 |
| ACTAGCAGGCCAAGTTTAGGTCACTCAAACAAAG | 2.6 | 3 | 2.44 | 0.0394 | 0.727 | 3.43 | 2.59 | 0.966 |
| CGAACTAGGTCACAACAGGACAGTGAAGGATGAT | 3.02 | 4.09 | 4.79 | 1.63 | 2.91 | 4.09 | 1.16 | 0.27 |
| TCAGATAGGTAATACAGGTGAAAGTCGGCATCTA | 0.54 | 0.562 | 0.364 | 1.27 | 1.03 | 0.795 | 0.181 | 0.187 |
| CGTCAAAGTTAAACTAAGGTAACGTAAAGCACGC | 0.585 | 0.536 | 0.659 | 0.0253 | 0.521 | 4.04 | 1.78 | 0.399 |
| CTCGAAAGGTCGTGCCCAGGTGAGTATACCAAAC | 2.89 | 5.31 | 3.78 | 1.72 | 5.09 | 3.87 | 0.947 | 1.31 |
| CCTACTGGGCCAAAGGTCATTGATTCCAATGCTC | 4.66 | 5.94 | 4.86 | 1.43 | 7.21 | 3.33 | 0.631 | 2.09 |
| CCTACTGGGCCACGAAAGGTCATCGATTCAGTGA | 4.88 | 5.15 | 4.75 | 0.398 | 5.62 | 4 | 1.08 | 1.56 |
| GGAACGAGTGCATTCGAGTTGATAGCATGGCGAT | -0.91 | -0.352 | 0.0126 | 3.87 | -0.0218 | 1.92 | -1.23 | 4.44 |
| TCAGACAGGTGAAGGTAACACAGGTACGCAGTCG | 1.34 | 0.896 | 1 | 1.56 | 1.54 | 1.36 | 0.868 | 0.48 |
| CCATACGGGTCACTGACAGGTTATAGCATTTGGA | 3.06 | 5.82 | 4.78 | 1.24 | 5.32 | 2.84 | -0.0458 | 1.3 |
| GCTGCTAGTTCAGGTTGGTCAGCTAACGGGTACG | 0.833 | 0.083 | 0.586 | 1.19 | -0.153 | -0.00713 | -0.222 | 0.636 |
| TCTATTAGTTGCAGGGCAACCGACGAGTCCGTTT | 0.506 | 0.104 | 0.0745 | 1.28 | 0.296 | 0.323 | 0.293 | 1.45 |
| TCTAGTTGGTCATAGGTCACACACTCGAAATGCG | 3.67 | 4.2 | 3.58 | 1.63 | 4.58 | 2.68 | 1.47 | 1.63 |
| TAGCCTAGGTCGTTGGGCCAGTATAGTACGCATC | 0.513 | 0.529 | 0.698 | 0.311 | 0.61 | 0.621 | 0.0467 | 0.0773 |
| TTACCAAAGTGAAGGTCGTTGATCCCTCTGTAGA | 0.733 | 0.112 | -0.254 | 0.0594 | 0.926 | 0.74 | -0.495 | 0.739 |
| TTACCATGGTGAGCTGAGGTCGTTGATCCAACTC | 0.61 | 0.0619 | -0.479 | -0.0297 | 0.594 | 2.81 | 1.14 | 1.7 |
| GCGACTGGGGCATCAGCAGGTTACCATCACTTAA | 0.92 | 0.879 | 0.45 | -0.0239 | 0.259 | 0.783 | 0.0403 | -0.183 |
| GCTGCTAGGTCAGGTTTGTCAGCTAACGGGTACG | 2.21 | 2.03 | 2.94 | 0.952 | 0.681 | 1.48 | 0.489 | 0.755 |
| TCTCGGAGGACACGCAAGGTCAGAGCTCGACATC | 3.96 | 3.16 | 3.84 | 1.23 | 2.01 | 4.25 | 2.64 | 1.06 |
| GCGACTGGGGCATCAGCAGGTGACCATAACTTAA | 0.835 | 0.367 | 0.374 | -0.296 | -0.0343 | 0.956 | -0.08 | -0.617 |
